{"source": "paper PMC4336329", "about": "(PLoS ONE, 2015)", "note": "Screen size: about 310,000 compounds; about 14,000 (4.5%) showed an effect of 50% or more. Effects have a minus sign here. The entries come from a sample that favours strong results as a whole.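 Further: peak tail current of the secondary pulse compared with the same well before compound.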", "data": [{"molecular_target": "human ether-à-go-go-related gene (hERG) potassium channel (human, UniProt Q12809)", "sequence (Q12809 whole entry, looked up)": "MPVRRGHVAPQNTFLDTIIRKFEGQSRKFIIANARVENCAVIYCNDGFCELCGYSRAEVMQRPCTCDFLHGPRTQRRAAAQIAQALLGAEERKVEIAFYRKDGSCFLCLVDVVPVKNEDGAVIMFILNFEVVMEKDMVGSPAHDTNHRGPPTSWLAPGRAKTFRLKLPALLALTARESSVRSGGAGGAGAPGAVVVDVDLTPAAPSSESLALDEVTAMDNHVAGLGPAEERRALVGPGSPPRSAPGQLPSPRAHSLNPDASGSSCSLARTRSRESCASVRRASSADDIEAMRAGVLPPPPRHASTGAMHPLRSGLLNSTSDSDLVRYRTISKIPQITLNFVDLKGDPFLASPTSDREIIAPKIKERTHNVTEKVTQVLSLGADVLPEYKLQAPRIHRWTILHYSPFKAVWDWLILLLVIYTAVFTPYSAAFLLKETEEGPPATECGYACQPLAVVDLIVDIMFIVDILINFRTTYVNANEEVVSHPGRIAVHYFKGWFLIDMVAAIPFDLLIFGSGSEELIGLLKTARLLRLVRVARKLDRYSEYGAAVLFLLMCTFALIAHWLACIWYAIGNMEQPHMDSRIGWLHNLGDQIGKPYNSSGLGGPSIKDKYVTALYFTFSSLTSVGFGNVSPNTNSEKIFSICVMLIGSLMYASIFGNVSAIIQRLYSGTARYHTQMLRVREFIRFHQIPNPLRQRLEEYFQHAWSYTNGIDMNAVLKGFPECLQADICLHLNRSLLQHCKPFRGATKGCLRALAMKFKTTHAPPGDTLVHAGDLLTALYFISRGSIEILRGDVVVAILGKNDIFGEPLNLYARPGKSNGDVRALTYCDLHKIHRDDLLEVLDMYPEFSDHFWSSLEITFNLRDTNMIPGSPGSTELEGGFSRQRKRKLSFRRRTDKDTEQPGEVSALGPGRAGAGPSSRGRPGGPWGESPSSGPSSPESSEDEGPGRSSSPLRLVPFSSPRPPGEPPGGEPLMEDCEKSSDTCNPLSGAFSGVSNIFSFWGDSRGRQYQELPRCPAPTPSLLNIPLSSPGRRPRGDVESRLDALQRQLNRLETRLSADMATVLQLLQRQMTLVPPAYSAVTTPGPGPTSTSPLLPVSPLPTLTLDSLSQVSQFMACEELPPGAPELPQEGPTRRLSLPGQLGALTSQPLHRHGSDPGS", "assay": "primary screen, population patch clamp on CHO cells stably expressing hERG; higher = less effect of the substance", "units": {"hERG current change (%, negative = inhibition) at 10uM": "%"}, "values": [{"smiles": "CCCCNC(=O)CN1C(=O)COc2ccc(S(=O)(=O)N3CCCCCC3)cc21", "hERG current change (%, negative = inhibition) at 10uM": -1.25}, {"smiles": "COc1ccccc1CN(C)C(=O)c1cc(-c2cc(OC)c(OC)c(OC)c2)nc2ccccc12", "hERG current change (%, negative = inhibition) at 10uM": 12.9}, {"smiles": "OCC1(CCOc2ccccc2)CCN(Cc2cc(Cl)ccc2O)CC1", "hERG current change (%, negative = inhibition) at 10uM": -24.7}, {"smiles": "CCOC(=O)c1c(CSC(=N)N)n(-c2ccccc2)c2cc(Br)c(OC(C)=O)cc12", "hERG current change (%, negative = inhibition) at 10uM": -77.9}, {"smiles": "COc1ccc(CNC/C=C/c2ccccc2)cc1.Cl", "hERG current change (%, negative = inhibition) at 10uM": -42.2}, {"smiles": "CN(C)CCn1cnc2c(c1=N)C(c1ccccc1)c1ccc3ccccc3c1O2", "note": "(stereo not shown)", "hERG current change (%, negative = inhibition) at 10uM": -79.2}, {"smiles": "CCc1ccc(CN2CCCC(C(=O)c3sccc3C)C2)o1", "note": "(stereo not shown)", "hERG current change (%, negative = inhibition) at 10uM": 2.99}, {"smiles": "COc1ccc(OCCSc2nc(N)cc(=O)[nH]2)cc1", "hERG current change (%, negative = inhibition) at 10uM": -1.77}, {"smiles": "CC(C)N(CCc1ccncc1)C(=S)Nc1ccc(F)c(Cl)c1", "hERG current change (%, negative = inhibition) at 10uM": -71.7}, {"smiles": "Cc1ccc(C)c(S(=O)(=O)N2CCCC2CNC(=O)c2ccc([N+](=O)[O-])cc2)c1", "note": "(stereo not shown)", "hERG current change (%, negative = inhibition) at 10uM": -81.8}, {"smiles": "CCCCN(C)CCCNC(=O)C1CCC(CNS(=O)(=O)c2c(C)cc(C)cc2C)CC1", "note": "(stereo not shown)", "hERG current change (%, negative = inhibition) at 10uM": -77.3}, {"smiles": "CC(C)=C1SC(N2CCN(c3cccc(C(F)(F)F)c3)CC2)=NC1=O", "hERG current change (%, negative = inhibition) at 10uM": -2.7}, {"smiles": "COc1cccc(CNC(=O)CCCn2nc(C)c3c(C)n(-c4ccccc4)nc3c2=O)c1", "hERG current change (%, negative = inhibition) at 10uM": -10}, {"smiles": "CC(C)=CCCC1=CCC(/C=N/NC(N)=O)C(C)C1", "note": "(stereo not shown)", "hERG current change (%, negative = inhibition) at 10uM": 9}, {"smiles": "CCC1CCCCN1CCCNC(=O)C1CCC(CNS(=O)(=O)c2c(C)cc(C)cc2C)CC1", "note": "(stereo not shown)", "hERG current change (%, negative = inhibition) at 10uM": -68.3}, {"smiles": "Cc1cc2cc(CNC(=O)Nc3ccc(Cl)c(Cl)c3)ccc2n1C", "hERG current change (%, negative = inhibition) at 10uM": 2.71}, {"smiles": "O=c1c2cc(NC(=S)N3CCCCCC3)ccc2nc2n1CCCCC2", "hERG current change (%, negative = inhibition) at 10uM": -43.9}, {"smiles": "O=C(CSc1nnc(-c2ccccc2)c(-c2ccccc2)n1)NC1CCS(=O)(=O)C1", "note": "(stereo not shown)", "hERG current change (%, negative = inhibition) at 10uM": 17.3}, {"smiles": "O=C(C[n+]1cc(-c2ccccc2)n2c1CCC2)OCc1ccccc1.[Br-]", "hERG current change (%, negative = inhibition) at 10uM": -15.2}, {"smiles": "O=C(Cn1cnc2ccccc21)Nc1ccc(F)c(F)c1", "hERG current change (%, negative = inhibition) at 10uM": 8.41}, {"smiles": "Cc1ccccc1NC(=O)CSc1ccncc1", "hERG current change (%, negative = inhibition) at 10uM": -1.94}, {"smiles": "Nc1c(C(=O)Nc2ccc(F)cc2)sc2nc(-c3ccco3)ccc12", "hERG current change (%, negative = inhibition) at 10uM": -9.67}, {"smiles": "CCCn1c(CCNC(=O)c2cccs2)nc2ccccc21", "hERG current change (%, negative = inhibition) at 10uM": -36.1}, {"smiles": "CC(OC(=O)c1ccc(F)c(S(=O)(=O)N2CCOCC2)c1)C(=O)NCC1CCCCC1", "note": "(stereo not shown)", "hERG current change (%, negative = inhibition) at 10uM": 1.84}, {"smiles": "Cc1oc(-c2ccc(Cl)cc2)nc1CN1CCC(C(=O)NCCCN2CCCC2=O)CC1", "hERG current change (%, negative = inhibition) at 10uM": -33.9}, {"smiles": "O=C(c1ccccc1)N1CCC(c2nc3c(nnn3Cc3ccco3)c(=O)[nH]2)CC1", "hERG current change (%, negative = inhibition) at 10uM": -32.2}, {"smiles": "O=C(COC(=O)c1cc([N+](=O)[O-])ccc1N1CCOCC1)Nc1cccc(F)c1", "hERG current change (%, negative = inhibition) at 10uM": -28.5}, {"smiles": "Cn1c(CN2CCOCC2)nc2cc(NC(=O)c3ccc(Cl)cc3)ccc21", "hERG current change (%, negative = inhibition) at 10uM": -34.2}, {"smiles": "O=S(=O)(c1ccccc1)N1CCC(O)(CN2CCN(c3ccccc3)CC2)CC1", "hERG current change (%, negative = inhibition) at 10uM": 12.2}, {"smiles": "O=C(N/C(=C/c1ccccc1)C(=O)N1CCCCCC1)c1ccccc1", "hERG current change (%, negative = inhibition) at 10uM": -12.4}, {"smiles": "COc1ccc(OC)c(C(O)c2coc3ccc(O)c(CN4CCOCC4)c23)c1", "note": "(stereo not shown)", "hERG current change (%, negative = inhibition) at 10uM": -11.4}, {"smiles": "CCN(CCCNC(=O)CCC(=O)N1CCOc2ccccc21)Cc1ccccc1", "hERG current change (%, negative = inhibition) at 10uM": -62.5}, {"smiles": "O=S(=O)(NCC(c1cccnc1)N1CCOCC1)c1cccs1", "note": "(stereo not shown)", "hERG current change (%, negative = inhibition) at 10uM": -10.9}, {"smiles": "CCCCN(C)C(=O)C1CCN(Cc2cccc(OCc3ccccc3)c2)CC1.O=C(O)C(=O)O", "hERG current change (%, negative = inhibition) at 10uM": -67.7}, {"smiles": "CCc1cccc2c(C(=S)N3CCCC3)c[nH]c12", "hERG current change (%, negative = inhibition) at 10uM": 8.97}, {"smiles": "C=CCN(c1ccc(C(=O)N(CC)CC)cc1)S(C)(=O)=O", "hERG current change (%, negative = inhibition) at 10uM": -4.12}, {"smiles": "CN1C2CCC1CC(OC(=O)c1c[nH]c3ccccc13)C2", "note": "(stereo not shown)", "hERG current change (%, negative = inhibition) at 10uM": -59.1}, {"smiles": "CC[N+](C)(C)CC/C=C1/c2ccccc2Sc2ccc(Cl)cc21.[Br-]", "hERG current change (%, negative = inhibition) at 10uM": -25.3}, {"smiles": "CCOc1ccc(OCC(=O)Nc2ccc(OC)cc2[N+](=O)[O-])cc1", "hERG current change (%, negative = inhibition) at 10uM": 3.3}, {"smiles": "Cc1cc(=O)oc2cc(OCC(=O)OCc3nnc(-c4ccccc4)o3)ccc12", "hERG current change (%, negative = inhibition) at 10uM": 14.3}, {"smiles": "CCOC(=O)N1CCN(C(=O)/C=C/c2ccc(C(C)(C)C)cc2)CC1", "hERG current change (%, negative = inhibition) at 10uM": -26.1}, {"smiles": "COc1ccc(N2CCN(C(=O)COC(=O)CCOc3ccc(C)cc3)CC2)cc1", "hERG current change (%, negative = inhibition) at 10uM": 9.09}, {"smiles": "COc1cc(C)cc(CN2CC=C(c3ccccc3)CC2)c1O", "hERG current change (%, negative = inhibition) at 10uM": -51.4}, {"smiles": "COc1ccc(C(CNC(=O)c2cc3ccccc3cc2OC)N2CCCC2)cc1", "note": "(stereo not shown)", "hERG current change (%, negative = inhibition) at 10uM": -67.5}, {"smiles": "Cc1cccc(C(=O)Oc2cc(C)[nH]c(=O)c2[N+](=O)[O-])c1", "hERG current change (%, negative = inhibition) at 10uM": 16.7}, {"smiles": "CCCN(CCC(=O)Nc1cc(OC)cc(OC)c1)CC1CC1.Cl", "hERG current change (%, negative = inhibition) at 10uM": -12.1}, {"smiles": "CN1CCN(c2c(N)c(=O)oc3ccccc23)CC1", "hERG current change (%, negative = inhibition) at 10uM": -45.2}, {"smiles": "Cc1cc(C)n(-c2cccc(CN(C)Cc3nc(-c4cnccn4)no3)c2)n1", "hERG current change (%, negative = inhibition) at 10uM": 10.8}, {"smiles": "COc1cc2c(cc1OC)CN(C(=O)c1sc(-c3cnccn3)nc1C)CC2", "hERG current change (%, negative = inhibition) at 10uM": 0.572}, {"smiles": "COc1ccc(-c2sc(Nc3ccccc3)n[n+]2-c2ccccc2)cc1Br.[Cl-]", "hERG current change (%, negative = inhibition) at 10uM": -48.7}, {"smiles": "COc1ccccc1-c1cc(C(=O)NC(C)c2ccccc2)no1", "note": "(stereo not shown)", "hERG current change (%, negative = inhibition) at 10uM": 9.56}, {"smiles": "COc1ccc(CCNCC(O)COc2ccc(Cl)cc2)cc1OC.Cl", "note": "(stereo not shown)", "hERG current change (%, negative = inhibition) at 10uM": -72.1}, {"smiles": "COC(=O)c1ccc(N2CCN(C)CC2)c(NC(=O)c2ccc(-c3ccc(Cl)cc3)o2)c1", "hERG current change (%, negative = inhibition) at 10uM": 7.11}, {"smiles": "CCOC(=O)C1CCN(C(=O)c2ccc(OC)cc2OC)CC1", "hERG current change (%, negative = inhibition) at 10uM": -25.5}, {"smiles": "O=C(N/N=C/c1ccncc1)NC12CC3CC(CC(C3)C1)C2", "hERG current change (%, negative = inhibition) at 10uM": -26.6}, {"smiles": "CN1CCN(C(c2cccs2)c2nnnn2Cc2ccc(F)cc2)CC1.Cl", "note": "(stereo not shown)", "hERG current change (%, negative = inhibition) at 10uM": -13.1}, {"smiles": "CCOc1ccc(N(CC(=O)NCC2CCCO2)C(=O)CCC(=O)Nc2nccs2)cc1", "note": "(stereo not shown)", "hERG current change (%, negative = inhibition) at 10uM": 2.69}, {"smiles": "Cl.OC1(c2ccccc2)CCN(Cc2ccccc2)C2CCCCC21", "note": "(stereo not shown)", "hERG current change (%, negative = inhibition) at 10uM": -15.6}]}]}
